# Source: PubChem BioAssay
# Hits are enriched below; roughly 2.8% of the tested compounds scored in any of these assays.
# KDM5B inh: blocks human KDM5B histone demethylase activity | KDM5B demethylase, FDH-coupled NADH fluorescence (FDH is formaldehyde dehydrogenase) | Potency, µM (doses to about 57.7 µM), actives largely listed as inhibitors | 220,000 tested, 2.6% active; active = well fitted inhibition curve with a large enough effect; inconclusive = small, poorly fitted or top-dose-only effect; inactive = no such curve, though single readings can be large or run the other way; note: nearly all actives have a fitted effect of over 70% in size
#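 Measured: NADH fluorescence change, 30 min, RT. System: KDM5BΔAP 200 nM final, H3K4me3 peptide, α-KG, Fe(II), ascorbate, NAD⁺ plus FDH, pH 7.5 HEPES. Compounds: titrated, 10 min pre-incubation with enzyme.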
# IP6K1 inhibitor: IP6K1 kinase inhibition | IP6K1 kinase, ADP-Glo luminescence, 2 h; stronger effect = lower value | AID 1645851 | 140,000 tested, 0.81% active | Q92551 | activity change, % (series mostly up to about 58 µM); in the data active = activity change below about -25%
# Target sequence (Q92551 whole entry, looked up): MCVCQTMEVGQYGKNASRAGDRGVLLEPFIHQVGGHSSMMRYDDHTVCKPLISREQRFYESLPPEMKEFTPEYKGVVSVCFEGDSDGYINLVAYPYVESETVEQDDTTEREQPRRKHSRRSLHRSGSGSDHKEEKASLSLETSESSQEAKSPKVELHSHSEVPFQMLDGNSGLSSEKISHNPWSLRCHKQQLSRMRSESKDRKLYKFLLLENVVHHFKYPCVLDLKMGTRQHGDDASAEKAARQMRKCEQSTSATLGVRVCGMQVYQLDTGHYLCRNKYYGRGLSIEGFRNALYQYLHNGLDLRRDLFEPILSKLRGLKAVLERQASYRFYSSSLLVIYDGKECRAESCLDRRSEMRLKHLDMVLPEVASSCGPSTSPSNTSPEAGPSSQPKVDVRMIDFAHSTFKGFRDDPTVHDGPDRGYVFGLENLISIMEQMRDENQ
#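 ADP-Glo luminescence measures ADP made by human IP6K1 during a 2 h RT reaction with ATP/IP6 (mix at 1.3 mM/130 uM); top library doses 57.5 and 19.1 uM final.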
# Numbers stand for hits; 0 = inactive; ? = inconclusive; - = no result shown.
SMILES,KDM5B inh,IP6K1 inhibitor
CN1CCN(c2cc(=O)c3ccnc(Nc4ccc(F)c(Cl)c4)c3o2)CC1,0,0
Cc1nn(-c2ccccc2)c2c1C(C)N(C1CCN(C(=O)c3ccccc3Cl)CC1)C2=O (stereo unspecified),-,0
O=C(NC1CC1)C1CCN(c2nc3ncccc3o2)CC1,-,0
COc1ccc(-c2nnc(C(C)Sc3nnc(-c4cccs4)n3C3CC3)o2)cc1 (stereo unspecified),0,-
COc1ccc(-c2nc(C)nc3c2CCN(Cc2cc(C)on2)CC3)cc1,20µM,0
O=C1COc2ccc(-c3ccc(Cl)cc3)nc2CN1Cc1ccccc1,?,0
COc1cc(Nc2nc3ccccc3nc2NS(=O)(=O)c2cccs2)cc(OC)c1,0,-
CCc1ccccc1OCCN(C)Cc1ncc[nH]1,22µM,0
COCCCn1c(C)cc(C(=O)N2CC(COC)C3(CCNCC3)C2)c1C (stereo unspecified),32µM,0
COc1ccc(CNC(=O)C[C@@H]2c3nc(NC(=O)c4cccs4)sc3C[C@@H]3[C@](C)(CO)[C@H](O)CC[C@]32C)cc1,25µM,0
COc1ccc2c(c1)CCc1c-2n[nH]c1C(=O)N1CCc2c(nc3cc(-c4ccccc4)[nH]n3c2=O)C1,16µM,0
CCCC(O)CN1CCC(=O)N(Cc2ccccc2)Cc2cc(F)ccc21 (stereo unspecified),-,0
COc1ccc2cc(-c3nc(-c4ccccc4Cl)no3)c(=O)oc2c1,0,-
CC(=O)Nc1nc2ccccc2n1Cc1ccccc1Cl,0,-
Cc1ccc(NC(=O)c2cc3n(n2)CC(c2ccc4c(c2)OCO4)OC3)cc1Cl (stereo unspecified),28µM,0
Cc1cc(C)c(C)c(S(=O)(=O)N2CCN(C(=O)Cc3c(C)nn(C)c3C)CC2)c1C,0,-
COc1ccc(-c2cc(C(=O)NC3CC3)c3c(C4CCNC4)noc3n2)cc1 (stereo unspecified),79.4µM,0
COc1ncccc1-c1nc2cc(C(=O)NCc3cccc(Cl)c3)ccc2o1,-,0
COc1ccccc1C(=O)NCCn1ccn2nc(-c3ccc(C)c(C)c3)cc2c1=O,28µM,0
COc1ccc(Nc2ccc3c(n2)CN(Cc2ccc(C(F)(F)F)cc2)C(=O)CO3)cn1,11µM,0
CN(C)C[C@@H]1CN(c2ncccn2)C[C@H]1NC(=O)c1ccncn1,32µM,0
O=C(NCc1ccc2c(c1)OCO2)c1ccc(-c2ccc(N3CCSCC3)nc2)cc1,28µM,0
N#Cc1ccccc1Sc1ccccc1C(=O)OCC(=O)Nc1ccc(N2CCOCC2)cc1,0,-
CNC(=O)CSc1nc(C)nc2sc3c(c12)CCCC3,0,-
Cc1ccc(-c2ccc3nnc(CNC(=O)Cc4cccc(F)c4)n3n2)cc1C,?,0
SMILES,KDM5B inh,IP6K1 inhibitor
O=C(COc1ccc2ccc(=O)oc2c1)N(Cc1cccs1)C1CC1,0,-
COc1ccc(CNC(=O)c2ccc(-c3ccc(N4CCSCC4)nc3)cc2)cc1OC,?,0
COc1ccccc1C(=O)N1CCC(N2C(=O)c3c(c(C)nn3-c3ccccc3)C2C)CC1 (stereo unspecified),-,0
CN(C)c1ccc(NC(=O)c2cc(-c3ccccc3C(F)(F)F)nc3c2cnn3C)cc1,-,0
Cc1cc(C)c(CNC(=O)c2cc(-c3ccccc3C)cc3ncn(C)c23)c(=O)[nH]1,?,0
O=C(NCc1ccc2c(c1)OCO2)c1nc(-c2ccc(Cl)cc2)c2cnccn12,28µM,0
Cc1ccc(C)c(NC(C)C(=O)N(C)Cc2cccc(F)c2)c1 (stereo unspecified),0,-
Cc1noc(-c2ccn3c(CNC(=O)c4ccccn4)nnc3c2)n1,0,0
O=C(NCc1cccnc1)c1nc(-c2cccc(C(F)(F)F)c2)c2cnccn12,28.2µM,0
COc1ccc2[nH]c(=O)c(CCC(=O)O)cc2c1,28µM,0
CCn1ccc(C(=O)N2CCc3nc(NC)nc(C(=O)N4CCCC4)c3C2)n1,18µM,0
COc1ccc(-c2noc([C@@H]3C[C@@H](O)CN3Cc3cccs3)n2)cc1,?,0
Cc1nn(-c2ccccc2)c2c1C(C)N(C1CN(C(=O)c3cccc(Cl)c3)C1)C2=O (stereo unspecified),-,0
CC1CN(C(=O)CCC(=O)NCc2ccccc2)c2cc(Cl)ccc2O1 (stereo unspecified),0,0
COc1ccc(C(=O)N2CCN(c3nnc4ccccn34)CC2)cc1OC,25µM,0
Cc1cccc2c(C(=O)N(C)C(C)Cc3ccccn3)cc(-c3cnc(N)nc3)nc12 (stereo unspecified),32µM,0
Cc1oc(-c2ccccc2)nc1CC(=O)N1CCNC(=O)C1,0,-
Cc1c(C(=O)N(C)C)sc2c1c(=O)n(-c1ccccc1C(F)(F)F)c(=O)n2Cc1cccc(F)c1,0,0
O=C(CCCc1ccccc1)NCc1nnc2cc(-c3nc(C4CC4)no3)ccn12,28µM,0
C=CCCC(CN1CCCOCC1)Oc1ccc(-c2ccccc2)nn1 (stereo unspecified),0,0
COc1ccc(CCN(C)C2CCCN(c3ncccc3C#N)C2)cc1OC (stereo unspecified),25µM,0
Cc1ccc(F)c(OC2(C(=O)O)CCN(c3cnc4ccccc4n3)CC2)c1,20µM,0
CCCNC(=O)CN1CCN(c2ncc(NC(=O)c3ccc(Cl)cc3)cc2C(=O)O)CC1,?,0
CC(C)Cc1nc2nccc(-c3ccncc3)n2n1,28µM,0
CCOC(=O)N1CCC(N2CCc3nc(-c4ccc(Cl)cc4)[nH]c3C2)C1 (stereo unspecified),22µM,0
SMILES,KDM5B inh,IP6K1 inhibitor
O=C(Cn1nc(-c2ccc(F)cc2)ccc1=O)NC1CCCc2c1[nH]c1ccccc21 (stereo unspecified),14µM,0
CN(c1cc(=O)c2ccnc(NCc3ccc4c(c3)OCO4)c2o1)C1CCOCC1,?,0
O=C(NCCc1cnc[nH]1)c1ccc(-c2ncc3cnc(-c4ccccc4)cn23)cc1,-,0
CC1CCCN(S(=O)(=O)c2ccc(NC(=O)c3cc(=O)c4cc(Cl)ccc4o3)cc2)C1 (stereo unspecified),0,-
O=C(NCCn1ccn2nc(-c3ccc(F)cc3)cc2c1=O)c1c(F)cccc1Cl,?,0
CC(C)OCc1ccc(CNC(=O)C2CCCCC2)cc1,0,-
CCCCNC(=O)CC(c1ccccc1)c1ccccc1,0,-
O=C(Nc1cccc(OC(F)(F)F)c1)C1(CCO)CCN(c2ncccn2)C1 (stereo unspecified),25.1µM,0
CCn1nc(C)cc1C(=O)N1CCCC(N(C)CCc2ccc(OC)c(OC)c2)C1 (stereo unspecified),0,-
O=C(NCc1ccc(F)cc1)c1nc(-c2cccnc2)c2ccccn12,112µM,0
Cn1cc(-c2cc(=O)c3ccnc(-c4cccc5[nH]ccc45)c3o2)cn1,0,0
COCC(=O)Nc1nc2c(s1)C[C@@H]1[C@](C)(CO)[C@H](O)CC[C@@]1(C)[C@@H]2CC(=O)NCc1ccc(OC)cc1,0,0
O=C(Cc1cccc(Cl)c1)NCc1ccnc2[nH]ccc12,0,0
